# SMARCA2 activ = SMARCA2 function activation, primary screen. activation, % at 9.1 µM. MG213 cells, MMTV-luciferase reporter, dexamethasone, overnight. AID 652017. 370,000 tested, 1% active; in the data active = activation above about 7.8%;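 also: 0% = vehicle wells and 100% = reference activator wells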
# FGF22 binding = binders of recombinant human FGF22 by thermal shift | activity (Tm shift, normalised), % at 9.99 µM | Q9HCT0 | SYPRO orange fluorescence; percent of sucrose octasulfate shift, DMSO zero | 340,000 tested, 1.5% active;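 active = mean Tm shift, scaled 0 neutral to 100 positive control, at about 1.3% or above, every replicate too, limit read from the data; inconclusive = no clear call, values can overlap the other calls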
# AF4-AF9 inh = inhibitors of human MLL-AF4/AF9 interaction; P42568; AlphaScreen, biotin-AF4 peptide binding to FLAG-AF9; inhibition, % at 10 µM; 350,000 tested, 0.47% active; AID 651704;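 active = every replicate reaching a set inhibition limit, whatever the replicate mean, cut at about 25% in these data; inconclusive = mean inhibition reaches that limit but some replicates miss it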;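 also: 0% = plate neutral control median and 100% = total signal loss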
# Target sequence (P42568 whole entry, looked up): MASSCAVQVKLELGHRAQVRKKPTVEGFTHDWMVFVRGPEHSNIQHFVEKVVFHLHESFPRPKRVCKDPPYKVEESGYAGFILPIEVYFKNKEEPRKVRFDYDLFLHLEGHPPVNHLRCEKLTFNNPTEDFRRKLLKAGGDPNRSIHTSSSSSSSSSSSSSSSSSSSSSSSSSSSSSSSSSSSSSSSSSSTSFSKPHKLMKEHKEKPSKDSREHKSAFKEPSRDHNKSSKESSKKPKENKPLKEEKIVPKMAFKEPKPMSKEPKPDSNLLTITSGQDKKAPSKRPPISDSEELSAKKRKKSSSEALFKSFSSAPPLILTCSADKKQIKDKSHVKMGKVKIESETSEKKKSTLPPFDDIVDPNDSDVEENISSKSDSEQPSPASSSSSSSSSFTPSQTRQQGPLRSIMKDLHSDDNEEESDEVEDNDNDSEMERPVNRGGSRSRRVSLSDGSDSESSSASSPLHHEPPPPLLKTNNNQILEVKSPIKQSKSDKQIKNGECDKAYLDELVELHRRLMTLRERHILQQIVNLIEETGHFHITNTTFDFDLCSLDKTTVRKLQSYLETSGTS
# MITF TRPM1 HTS = MITF TRPM1 promoter activation in melanoma cells. SK-MEL-5 TRPM1-promoter luciferase, 24 h; % of positive control, neutral wells = 0. activation, % at 12.5 µM. 300,000 tested, 0.75% active. AID 588334;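 active = mean activation of at least 80% with every replicate also reaching 80%; inconclusive = mean reaches 80% but some replicate falls short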;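 also: 0% = neutral control wells and 100% = parthenolide positive control wells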
# Wnt act = activates Wnt/beta-catenin signaling in a reporter cell assay | activator, plate reader | activation, % at 9.35 µM | 300,000 tested, 1.2% active | AID 743398; in the data active = activation above about 30%, passing the limit was not always enough; inconclusive = no clear call, values can overlap the other calls;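 also: 0% = neutral control wells and 100% = positive control wells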
# esBAF inh = SWI/SNF esBAF complex inhibition; mouse ES cells, Bmi1-luciferase knock-in reporter, 24 h; 100% = twice the neutral-well signal; reporter increase, % at 12.5 µM; 350,000 tested, 2% active; in the data active = activation above about 40%; inconclusive = no clear call, values can overlap the other calls;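 also: 0% = median of the plate's neutral control wells and 100% = double that signal; a rise in the Bmi1 reporter signal indicates esBAF inhibition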
# * = called active by the depositor; ? = inconclusive; . = no result shown. The list is not random: actives were taken first. Their share in the collection is about 4.3%.
SMILES,SMARCA2 activ,FGF22 binding,AF4-AF9 inh,MITF TRPM1 HTS,Wnt act,esBAF inh
CCC(=O)N1CC[C@H]2[C@H](CO)Nc3ccc(C#Cc4ccc(OC)cc4)cc3[C@H]21,.,.,26*,.,.,.
N/C(=N\OC(=O)CN1C(=O)c2ccccc2C1=O)c1ccc(Cl)cc1,-4,0,-3,2,-2,.
CCCN1CNC(=S)N(c2ccccc2C)C1,1,43*,-1,-7,0,.
CCOC(=O)[C@]12CCCC3=C1N(CCC3)C(=O)[C@@H](CC(=O)N1CCN(C(=O)c3ccco3)CC1)C2,-3,.,.,.,.,.
COc1ccc(C(=O)Nc2ccc3c(c2)C(=O)N(C)C[C@H](OC)[C@H](C)CN(C)[C@@H](C)CO3)cc1,.,0,-5,.,.,-1
COc1cccc(OCc2cc(C(=O)N(C)CCC3CCCCO3)no2)c1 (stereo unspecified),2,0,-12,34,7,35
COc1ccc(CNC(=S)NCc2ccc(OC(C)C)cc2)cc1,2,43*,1,-14,-3,.
C[C@H](CO)N1C[C@H](C)[C@H](CN(C)S(C)(=O)=O)Oc2ncc(-c3cccnc3)cc2C1=O,.,0,-2,.,.,-5
Cc1ccc2nc(-c3cccs3)oc(=O)c2c1,0,43*,0,18,-1,2
Cc1nc2ccc(S(=O)(=O)N(C)CC(=O)Nc3ccccc3F)cc2s1,-2,44*,-7,-5,-1,0
COc1ccc(N=Cc2nc(-c3ccccc3)oc2OC(=O)c2ccccc2)cc1,4,.,-2,-11,54*,.
Fc1ccc(F)c(C2=NNC(=NCC3CCCO3)SC2)c1 (stereo unspecified),-2,43*,-8,-5,5,.
Cc1cccc(C=NOCCc2ccccc2)n1,2,0,0,73,-1,66*
O=C(Oc1cccc2cccnc12)c1cccc(-n2cnnn2)c1,3,.,.,9,77*,3
O=C(C[C@@H]1C[C@H]2c3cc(NC(=O)Nc4ccc(F)cc4)ccc3O[C@H]2[C@H](CO)O1)NCC(F)(F)F,.,0,-1,.,.,-1
Cc1ccc[n+](Cc2ccc([N+](=O)[O-])cc2)c1,1,0,-1,.,0,.
Cc1cc(C)c2nc(NC(=O)c3ccc([N+](=O)[O-])o3)sc2c1,1,0,-8,-14,-1,13
Cc1cc(NC(=O)CSc2nc3c(cc2C#N)CCC3)no1,2,0,2,67,34*,26
Cc1ccc(NC(=O)c2cc3ccccc3cc2O)cc1,-3,0,3,78,46*,44*
CCOC(=O)c1ccc(NS(=O)(=O)N2CCCCCC2)cc1,0,.,.,19,-2,47*
Oc1[nH]c(=S)sc1C=C1N=c2ccccc2=N1,-1,0,2,.,42*,26
CCOc1ccc(CNc2nc3ccccc3n2C)cc1,6,.,-5,33,15,15
COc1ccc(C(=O)Nc2ccc3c(c2)C(=O)N(C)C[C@H](OC)[C@@H](C)CN(C(C)=O)[C@H](C)CO3)cc1,.,0,1,.,.,-2
COCCn1c(C)cc(C(=O)COC(=O)c2ccc([N+](=O)[O-])o2)c1C,3,0,3,-1,0,-13
Cc1nc2cc3c(cc2c(C)c1C(=O)OC(C)C)OCO3,3,.,.,47,16,46*
Cc1cc(O)cc(C)c1Cl,0,0,-3,11,-4,-1
COc1ccc2nc(-c3ccc(N)cc3)[nH]c2c1,-5,.,.,-30,69*,-46
CO[C@H]1CN(C)C(=O)c2cc(NC(=O)NC(C)C)ccc2OC[C@@H](C)N(C(=O)NC(C)C)C[C@@H]1C,.,0,-1,.,.,-2
